Tests used:
[1] = tested on: Human papillomavirus type 1a protein E7 (residues 44-93); test: small molecules binding HPV E7 44-93 – biochemical, small-molecule microarray, residues 44-93, 635 nm fluorescence, primary screen (AID 1108); conditions: fluorescence 635 nm, higher = more signal;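 also: E7 fragment applied at 1 µg/mL in TBST for 1 h at 4 C; score combines spot fluorescence with its signal to noise ratio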
[2] = hepatitis C replication reporter changes, two-sided – Huh7 cells, luciferase reporter, HCV replication inhibitor project, primary screen (AID 1109); conditions: Huh7 HCV replicon luciferase reporter, 48 h; higher = more signal;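 also: huh7 hepatoma cells harbouring a luciferase neomycin HCV replicon reporter; luciferase luminescence as measure of HCV replicon replication; test concentration not given here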
[3] = biological target: Left-right determination factor 2 (Homo sapiens) (UniProt O00292); test: small molecules binding LEFTY2 protein – biochemical, small-molecule microarray, 635 nm fluorescence scan, primary screen (AID 1110); conditions: higher = more signal
Left-right determination factor 2 (Homo sapiens), sequence (O00292 whole entry, looked up): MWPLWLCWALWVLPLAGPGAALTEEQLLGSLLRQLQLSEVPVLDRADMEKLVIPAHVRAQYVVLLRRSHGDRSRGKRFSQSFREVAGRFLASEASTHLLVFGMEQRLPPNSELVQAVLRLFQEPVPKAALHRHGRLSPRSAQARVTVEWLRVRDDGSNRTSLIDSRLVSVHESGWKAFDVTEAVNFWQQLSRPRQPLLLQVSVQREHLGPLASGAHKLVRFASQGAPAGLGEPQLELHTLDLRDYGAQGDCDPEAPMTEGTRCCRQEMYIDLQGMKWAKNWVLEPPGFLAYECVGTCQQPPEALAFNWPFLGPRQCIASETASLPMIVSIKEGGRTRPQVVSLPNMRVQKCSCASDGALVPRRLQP

[4] = biological target: Calmodulin-1 (Homo sapiens) (UniProt P0DP23); test: small molecules binding calmodulin-1 with EGTA – biochemical, small-molecule microarray, Cy5-labelled CALM1, profiling panel (AID 1111); conditions: Cy5-CALM1 binding fluorescence, higher = more signal;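 also: labelled calmodulin applied in Tris saline Tween buffer holding calcium plus EGTA and DTT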
[5] = biological target: Calmodulin-1 (Homo sapiens) (UniProt P0DP23); test: small molecules binding Ca-loaded calmodulin-1 – biochemical, small-molecule microarray, Cy5-labelled CALM1, plus calcium, artefact control for SMM control-protein annotation, profiling panel (AID 1112); conditions: Cy5-CALM1 binding fluorescence, higher = more signal;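 also: score merges spot fluorescence with signal to noise from triplicate slides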
[6] = probe aWnt5a binding to arrayed compounds – biochemical, biotinylated probe, 635/667 nm fluorescence, primary screen (AID 1113); conditions: small-molecule microarray, higher = more signal;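 also: score merges 667 nm fluorescence intensity with signal-to-noise per printed feature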
[7] = probe aShh binding to arrayed compounds – biochemical, biotinylated probe, 635/667 nm fluorescence, primary screen (AID 1114); conditions: small-molecule microarray, higher = more signal;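 also: probe is biotin-labelled aShh protein from a stem cell growth factor screen; measures binding of labelled protein to compounds printed on the slide; score merges feature fluorescence at 667 nm with signal-to-noise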
[8] = probe aNog binding to arrayed compounds – biochemical, biotinylated probe, 635/667 nm fluorescence, primary screen (AID 1115); conditions: small-molecule microarray, higher = more signal;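 also: probe is biotinylated aNog protein used at 0.15 µg/mL for 1 h at 4 C; z-score combines 667 nm fluorescence of each spot with its signal to noise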
[9] = biological target: Torsin-1A-interacting protein 1 (Homo sapiens) (UniProt Q5JTV8); test: compound microarray binding of lysate hLAP1 – cell lysate, small-molecule microarray, COS7 lysate, 635/667 nm fluorescence, primary screen (AID 1116); conditions: 635 nm fluorescence, higher = more signal
Torsin-1A-interacting protein 1 (Homo sapiens), sequence (Q5JTV8 whole entry, looked up): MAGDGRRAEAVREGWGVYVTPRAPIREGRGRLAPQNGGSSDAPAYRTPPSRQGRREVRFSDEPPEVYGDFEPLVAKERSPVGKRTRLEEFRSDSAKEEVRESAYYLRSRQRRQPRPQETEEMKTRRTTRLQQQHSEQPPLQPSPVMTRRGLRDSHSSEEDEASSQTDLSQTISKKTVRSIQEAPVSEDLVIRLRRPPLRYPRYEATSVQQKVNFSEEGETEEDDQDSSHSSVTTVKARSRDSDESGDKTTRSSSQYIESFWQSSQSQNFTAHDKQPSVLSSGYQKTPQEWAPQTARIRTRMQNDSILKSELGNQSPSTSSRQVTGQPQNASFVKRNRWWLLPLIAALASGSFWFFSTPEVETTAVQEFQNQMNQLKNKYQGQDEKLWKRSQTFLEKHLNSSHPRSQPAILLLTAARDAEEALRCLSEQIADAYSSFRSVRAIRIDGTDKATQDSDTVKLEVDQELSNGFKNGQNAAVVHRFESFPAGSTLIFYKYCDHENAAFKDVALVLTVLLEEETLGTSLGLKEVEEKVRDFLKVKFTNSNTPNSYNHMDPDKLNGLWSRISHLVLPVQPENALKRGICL

[10] = biological target: Alpha-bungarotoxin (Bungarus multicinctus) (UniProt P60615); test: compounds binding labelled alpha-BTX control protein – biochemical, small-molecule microarray, Alexa647 label, 635/667 nm fluorescence, artefact control for SMM control protein annotation, profiling panel (AID 1117); conditions: alpha-BTX-A647 binding fluorescence, higher = more signal
Alpha-bungarotoxin (Bungarus multicinctus), sequence (P60615 whole entry, looked up): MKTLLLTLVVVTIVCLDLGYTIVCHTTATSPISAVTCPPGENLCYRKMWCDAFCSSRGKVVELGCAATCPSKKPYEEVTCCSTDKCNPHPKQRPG

SMILES | composite z-score [1] | z-score [2] | composite z-score [3] | composite z-score [4] | composite z-score [5] | composite z-score [6] | composite z-score [7] | composite z-score [8] | composite z-score [9] | composite z-score [10]
CCOC(=O)[C@H]1C/C=C/C[C@H](C(=O)OCC)C(=O)O[C@H]2[C@@H](OC)O[C@H](CO)[C@@H](OC(=O)Nc3ccc(OC)cc3)[C@@H]2OC1=O | 0.89 | -2.82 | 0.721 | 0.433 | 0.118 | 0.0395 | -0.0146 | 0.206 | 0.753 | 1.09
CC(C)(C)OC(=O)CC[C@]1(C(=O)O)N=C(c2ccc(OCCCO)cc2)O[C@H]1c1ccccc1CN=[N+]=[N-] | -0.391 | 0.0879 | -0.688 | 0.32 | 0.81 | -0.136 | 0.0668 | 0.718 | 0.69 | -0.489
COc1ccc(NN2C(C(O)c3ccco3)C=CC3C(=O)N(C4CCCCC4)C(=O)C32)cc1 (stereo not given) | 1.42 | 0.224 | 0.519 | 0.9 | 0.267 | 0.0613 | 0.0639 | 0.353 | 0.605 | 0.916
COc1cc(CO)cc(I)c1O[C@H]1C=C(C(=O)NCCO)C[C@@H](NCc2ccccc2F)[C@@H]1O | 0.509 | -2.62 | 0.365 | -0.154 | -0.327 | -0.264 | -0.138 | -0.103 | 1.4 | 0.109
CN(C)CCCNC(=O)[C@@]1(C)c2ccccc2C(=O)N(Cc2cc(C(F)(F)F)cc(C(F)(F)F)c2)[C@H]1c1ccc(CO)cc1 | -0.488 | -1.85 | -1.31 | 0.139 | 0.0751 | -0.118 | -0.134 | -0.484 | -0.54 | -0.779
COC(=O)C[C@H]1O[C@]2(C(=O)N(C)c3ccccc32)[C@@H](C)[C@@H]1[Si](C)(C)c1ccc(C)cc1 | 1.15 | -2.92 | 0.375 | 0.196 | -0.0787 | -0.136 | -0.393 | -0.121 | 0.346 | 0.638
CCOC(=O)C[C@H]1[C@H](OC(=O)c2ccc(-c3ccccc3)cc2)[C@@H](NC(=O)c2ccc3ccccc3c2)c2cc(OCCCO)ccc2N1C(=O)c1ccc2ccccc2n1 | 1.18 | -1.07 | 0.249 | 1.31 | 0.593 | -0.0445 | -0.112 | -0.324 | 0.639 | 0.0804
CCOC(=O)C1=CC[C@@H](c2ccccc2)N(S(=O)(=O)c2ccc(C)cc2)C1 | 0.493 | -2.23 | -0.0161 | -0.11 | -0.374 | -0.0459 | 0.485 | 0.005 | 0.127 | 0.329

From PubChem BioAssay
